Bioassay records: PubChem BioAssay, several laboratories
ABCB6 inh MLPCN: blocks the human ABCB6 transporter; 360,000 tested, 0.19% active; K562-ABCB6 porphyrin accumulation, flow cytometry, 1 h; active compounds read low; fluorescence ratio to DMSO, % at 10 µM;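 active = fluorescence ratio to DMSO below 75%, the collection mean minus 3 SD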;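 note: signal is porphyrin accumulated inside mitochondria; lower ratio means ABCB6 inhibition with less porphyrin fluorescence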
Granule exo inh: lytic granule exocytosis inhibition; AID 651702; 360,000 tested, 0.66% active; TALL-104 LAMP-1 surface exposure, flow cytometry; cells stimulated with thapsigargin and PMA; inhibition, % at 10 µM;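 active = inhibition above about 55%, limit read from the data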
PG9 Ab binder: PG9 antibody binding by small molecule | TR-FRET gp120-PG9 antibody binding | inhibition, % at 6.7 µM | 360,000 tested, 0.43% active | AID 624416; in the data active = inhibition above about 8.5%
Rev-erbA mod: modulates human Rev-erb alpha binding to DNA; P20393; Rev-erbα–FITC-DNA binding, fluorescence polarization, 90 min; activity, % at 10 µM; 370,000 tested, 0.79% active; AID 1259318;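 active = activity above about 14%, limit read from the data; passing the limit was not always enough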
VLA-4 inh: inhibition in a human VLA-4 binding assay. P13612. VLA-4 expressing cells, ligand binding flow cytometry. inhibition, % (about 7 µM as worked out from the volumes in the protocol). 330,000 tested, 0.2% active; in the data active = inhibition above about 50%
Target sequence (P13612 whole entry, looked up): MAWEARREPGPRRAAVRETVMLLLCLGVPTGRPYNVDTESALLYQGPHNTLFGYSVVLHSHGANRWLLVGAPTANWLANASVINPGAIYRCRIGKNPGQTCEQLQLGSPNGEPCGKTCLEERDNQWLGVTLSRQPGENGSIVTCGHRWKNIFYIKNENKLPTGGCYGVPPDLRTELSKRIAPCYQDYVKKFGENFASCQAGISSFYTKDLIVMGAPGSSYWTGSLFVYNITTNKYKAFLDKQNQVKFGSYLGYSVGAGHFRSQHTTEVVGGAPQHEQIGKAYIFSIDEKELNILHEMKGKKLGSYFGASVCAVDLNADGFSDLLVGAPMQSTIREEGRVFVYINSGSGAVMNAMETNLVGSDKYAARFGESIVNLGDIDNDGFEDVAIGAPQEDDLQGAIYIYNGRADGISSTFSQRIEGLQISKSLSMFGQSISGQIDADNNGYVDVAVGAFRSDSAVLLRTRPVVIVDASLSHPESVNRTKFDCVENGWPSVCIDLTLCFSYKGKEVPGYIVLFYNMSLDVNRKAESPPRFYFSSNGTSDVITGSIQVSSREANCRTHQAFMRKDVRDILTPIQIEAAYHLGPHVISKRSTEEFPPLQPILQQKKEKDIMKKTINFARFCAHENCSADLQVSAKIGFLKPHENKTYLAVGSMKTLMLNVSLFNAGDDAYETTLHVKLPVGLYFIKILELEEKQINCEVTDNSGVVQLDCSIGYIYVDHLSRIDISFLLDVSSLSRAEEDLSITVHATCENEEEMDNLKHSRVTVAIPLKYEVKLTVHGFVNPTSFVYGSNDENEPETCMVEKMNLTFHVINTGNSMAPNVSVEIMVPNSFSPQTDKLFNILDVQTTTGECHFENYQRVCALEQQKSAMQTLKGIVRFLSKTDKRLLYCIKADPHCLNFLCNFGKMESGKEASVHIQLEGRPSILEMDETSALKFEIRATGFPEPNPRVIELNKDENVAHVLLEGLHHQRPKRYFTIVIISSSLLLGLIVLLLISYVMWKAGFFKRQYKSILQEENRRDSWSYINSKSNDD
PG9 binder conf: PG9 antibody binding, confirmed. TR-FRET PG9 antibody binding, biochemical. shares compounds with PG9 Ab binder. 1,500 tested, 90% active. inhibition, % at 6.7 µM; in the data active = inhibition above about 9%
PGV04 Ab binding: binds control antibody PGV04 in PG9 binder counter-screen; TR-FRET PGV04 antibody-gp120 binding, biochemical; 1,500 tested, 95% active; AID 651604; shares compounds with PG9 Ab binder; inhibition, % at 6.7 µM; in the data active = inhibition above about 9.5%
PG9 binder DR: PG9 antibody binding, dose response. AID 651848. TR-FRET PG9 antibody-gp120 binding inhibition. 95 tested, under 10 active. shares compounds with PG9 Ab binder. IC50, µM; in the data active = IC50 below about 10 µM
PGV04 binding DR: binds control antibody PGV04 in PG9 counter-screen; shares compounds with PG9 Ab binder; TR-FRET binding to control antibody PGV04; IC50, µM; 95 tested, 20% active; AID 651937
PG126 DR counter: PG126 binding, dose response counter-screen. shares compounds with PG9 Ab binder. TR-FRET binding to antibody PG126, counterscreen. IC50, µM. 95 tested, 20% active
Each line names hits and unclear results; the compound was inactive in the other large screens (follow-up assays come after a bar, where shown). In the library only some 2% were active in any assay of this set; here they are far more common. Cut-off read from the data, not from the text of the source, unless noted: active = IC50 below about 9 µM; inactive = the rest.

CCN1/C(=C/C(C)=O)Sc2ccc(OC)cc21	none
COc1cccc(OC(C)CCN2CCC(C(O)(c3ccccc3)c3ccccc3)CC2)c1 (stereo not drawn)	none (no result: ABCB6 inh MLPCN, Granule exo inh, PG9 Ab binder, VLA-4 inh)
COc1cccc(NC(=O)Cn2c3ccc(OC)cc3c3nc4n(c(=O)c32)CCS4)c1	PG9 Ab binder 14 | PG9 binder conf 31 | PGV04 Ab binding 25 | PG9 binder DR inactive | PGV04 binding DR 9 | PG126 DR counter inactive
O=C(Nc1ccc2c(c1)OCO2)c1ccccn1	none
COC(=O)c1cc2n3ccccc3c(C)c(-c3ccccc3)c-2c1C(=O)OC	PG9 Ab binder 21 | PG9 binder conf 29 | PGV04 Ab binding 39
C(=C\c1ccccc1)/CSc1nnc(Cc2cccs2)n1-c1ccccc1	none (no result: ABCB6 inh MLPCN, Granule exo inh, PG9 Ab binder, VLA-4 inh)
COCCn1c(=NC(=O)c2sc3ccccc3c2Cl)sc2cc(S(N)(=O)=O)ccc21	PG9 Ab binder 18 | PG9 binder conf 24 | PGV04 Ab binding 35
COc1ccc2[nH]c(C(=O)Nc3ncc(C)cc3Br)cc2c1	none
O=C1NC(c2ccccc2)(c2ccccc2)C(=O)N1CNc1ccccn1	none (no result: ABCB6 inh MLPCN, Granule exo inh, VLA-4 inh)
COc1ccc(C(=O)C2(C(=O)Nc3cc(C)cc(C)c3)CC(c3ccccn3)=NO2)cc1 (stereo not drawn)	none (no result: ABCB6 inh MLPCN, Granule exo inh, PG9 Ab binder, VLA-4 inh)
Cc1ccc(-c2nnc(Nc3ccc(O)cc3)c3ccccc23)cc1S(=O)(=O)NCCO	none
N#Cc1c2n(c3c(=O)n(Cc4ccc(Cl)cc4)cnc13)CCCCC2	none
COC(=O)c1cc2ccccn2c2c(C(=O)OC)c(C(=O)OC)cc1-2	none
O=C(Cn1c(=S)[nH]c2ccccc2c1=O)N1CCN(c2ccc(F)cc2)CC1	PG9 Ab binder 11 | PG9 binder conf 16 | PGV04 Ab binding 26
COc1ccc(S(=O)(=O)NNC(=O)c2csc(-n3nc(C)cc3C(F)(F)F)n2)cc1OC	PG9 Ab binder 10 | PG9 binder conf inactive | PGV04 Ab binding 11
Cc1sc2nc(SCC(=O)Nc3ccccc3F)[nH]c(=O)c2c1C	PG9 Ab binder 8.7 | PG9 binder conf 21 | PGV04 Ab binding 34
COC(=O)c1sc(NC(=O)COc2ccccc2C)nc1C	PG9 Ab binder 11 | PG9 binder conf 20 | PGV04 Ab binding 28
O=C(C1=C(O)C(=O)N(CCN2CCOCC2)C1c1ccc(F)cc1)c1cc2ccccc2o1 (stereo not drawn)	PG9 Ab binder 11 | PG9 binder conf 17 | PGV04 Ab binding 22
CCCCNC(=O)O[C@H]1CC[C@@]23CCCN2C(=O)CCC[C@H]3[C@H]1CCC	none (no result: ABCB6 inh MLPCN, Granule exo inh, PG9 Ab binder, VLA-4 inh)
Cc1ccccc1OCC(=O)Nc1ccc2c(c1)Cc1ccccc1-2	none (no result: PG9 Ab binder)
O=C(OCCN1CCN(C2CN(Cc3cn(Cc4cccc(F)c4)nn3)S(=O)(=O)C2)CC1)c1cc2ccccc2o1 (stereo not drawn)	none (no result: ABCB6 inh MLPCN, Granule exo inh, PG9 Ab binder, VLA-4 inh)
Cc1ccc(-c2nn3cnnc3c3ccccc23)cc1	none
COC(=O)c1cc2c(C)cc3ccc(C)cn3c-2c1C(=O)OC	PG9 Ab binder 11 | PG9 binder conf 17 | PGV04 Ab binding 22
CCCCNc1cccc2c1S(=O)(=O)N[C@H](C)CO2	none (no result: ABCB6 inh MLPCN, Granule exo inh, VLA-4 inh)
CCCn1cc(CCC(=O)Nc2ccc(Oc3cccnc3)cc2)c2ccccc21	none (no result: ABCB6 inh MLPCN, Granule exo inh, VLA-4 inh)
Cn1c(C(=O)N2CCN(c3nc4ccccc4s3)CC2)cc2sccc21	PG9 Ab binder 14 | PG9 binder conf 20 | PGV04 Ab binding 31
O=C(C1=C(O)C(=O)N(CCc2ccccc2)C1c1ccncc1)c1cc2ccccc2o1 (stereo not drawn)	PG9 Ab binder 19 | PG9 binder conf 30 | PGV04 Ab binding 40
CCc1cc2cc3c(cc2nc1SCC(=O)OC(C)C)OCO3	none
NS(=O)(=O)c1ccc(NC(=O)c2ccc(-c3ccccc3)cc2)cc1	PG9 Ab binder 9.3 (no result: VLA-4 inh) | PG9 binder conf 13 | PGV04 Ab binding 25
COc1cccc(-n2c(O)c(C=NCc3ccccn3)c3ccccc3c2=O)c1	none
CCCCc1nnc(NC(=O)c2ccc(OCc3c(C)noc3C)cc2)s1	none (no result: VLA-4 inh)
Cc1[nH]c2ccccc2c1CC(=O)Nc1ccc(N(C)c2cccnc2)c(-c2cccc(Cl)c2)c1	none (no result: ABCB6 inh MLPCN, Granule exo inh, VLA-4 inh)
O=C(C1=C(O)C(=O)N(CCCN2CCOCC2)C1c1ccccn1)c1cc2ccccc2o1 (stereo not drawn)	PG9 Ab binder 15 | PG9 binder conf 19 | PGV04 Ab binding 25
COc1cccc2cc(C(=O)C3=C(O)C(=O)N(CCN(C)C)C3c3ccc(Cl)cc3)oc12 (stereo not drawn)	PG9 Ab binder 14 | PG9 binder conf 22 | PGV04 Ab binding 28
COc1ccc2ccc(OCC(=O)Nc3cc(C)on3)cc2c1	PG9 Ab binder 21 | PG9 binder conf 25 | PGV04 Ab binding 34
CCOc1ccc(NC(=O)CCC(=O)c2ccc(Br)cc2)cc1	PG9 Ab binder 16 | PG9 binder conf 18 | PGV04 Ab binding 22
O=C(Nc1ccc2c(c1)OCO2)C1CCN(c2ccc(S(=O)(=O)N3CCOCC3)cc2)CC1	PG9 Ab binder 16 | PG9 binder conf 27 | PGV04 Ab binding 25 | PG9 binder DR inactive | PGV04 binding DR inactive | PG126 DR counter inactive
Cc1cc2[nH]c(=O)c(=O)[nH]c2cc1S(=O)(=O)N1CCN(c2ccccc2)CC1	none
Cc1ccc(Cn2c(C3CCCN3c3nc(-c4cc(Cl)c(N)c(Cl)c4)cs3)nc3cc(Cl)c(Cl)cc32)cc1 (stereo not drawn)	PG9 Ab binder 9.7 | PG9 binder conf 14 | PGV04 Ab binding 22
COC(=O)c1cccc(C23CC4(C2)[C@H](CN(C)[C@@H]4c2ccccc2)C3c2ccc(C(F)(F)F)cc2)c1 (stereo partly drawn)	none
CN(C)CCN1C(=O)C(O)=C(C(=O)c2cc3ccccc3o2)C1c1cccc(Br)c1 (stereo not drawn)	PG9 Ab binder 31 | PG9 binder conf 38 | PGV04 Ab binding 47
COc1cccc(-n2nnnc2SCC(=O)Nc2ccc(C(C)=O)cc2)c1	PG9 Ab binder 16 | PG9 binder conf 24 | PGV04 Ab binding 39
Cc1ccnc(N2CCC(C(=O)Nc3ccc4c(c3)CCC4)CC2)n1	PG9 Ab binder 37 | PG9 binder conf 44 | PGV04 Ab binding 61
COCc1nnc(NC(=O)c2ccc(OC)cc2OC)s1	none
O=C(Cn1nnc(-c2ccccc2Cl)n1)NCc1ccc2c(c1)OCO2	PG9 Ab binder 10 | PG9 binder conf 11 | PGV04 Ab binding 14
COC(=O)c1c(NC(=O)c2ccoc2C)sc2c1CCC2	none
